In PubChem BioAssay (NCI) one finds growth data, which are given here for eight molecules.

Test systems include DU-145 prostate; K-562 leukemia; MALME-3M melanoma; MDA-MB-231 breast; RXF 393 renal; SF-268 CNS; SF-295 CNS; SF-539 CNS; UACC-257 melanoma; M14 melanoma; HCT-15 colon; HT29 colon; SNB-75 CNS; SNB-19 CNS; U251 CNS; PC-3 prostate; SK-MEL-5 melanoma; UACC-62 melanoma; LOX IMVI melanoma; SK-MEL-28 melanoma.
What all share (experiment): NCI-60 one-dose screen, 48 h (100 = growth as untreated, 0 = no growth, -100 = all killed)
Conditions in all cases: 10 µM unless noted

About 83,000 compounds went through this panel and 20% of them were active in at least one assay; those are over-represented in the sample as a whole.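 Note: values are percent growth. 100 is the growth of untreated cells, values between 100 and 0 indicate rising inhibition; between -100 and 0 indicates cell death.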 Unmarked numbers belong to inactive results. The source made the active and inactive calls. How the source made its calls: active means growth percent below 10; inactive means the rest.

As to `Cc1ccc(Nc2ccc(Nc3ccc(C)cc3S(=O)(=O)O)c3c2C(=O)c2ccccc2C3=O)c(S(=O)(=O)O)c1`, the growth in the experiment with DU-145 prostate was 102%; in the experiment with K-562 leukemia, 100%; in the experiment with MALME-3M melanoma, 101%; in the experiment on MDA-MB-231 breast it was 95.6%; in the experiment on RXF 393 renal, 107%; in the experiment with SF-268 CNS, 103%. The growth was 101% in the experiment with SF-295 CNS; 102% in the experiment with SF-539 CNS; 112% with UACC-257 melanoma; 88% with M14 melanoma; 103% in the experiment with HCT-15 colon; 98.4% in the experiment with HT29 colon. Besides, the growth was 85.3% in the experiment on SNB-75 CNS; 108% in the experiment on SNB-19 CNS; 107% in the experiment with U251 CNS; 83% in the experiment on PC-3 prostate; 102% in the experiment on SK-MEL-5 melanoma; 97.3% in the experiment on UACC-62 melanoma. Besides, the growth with LOX IMVI melanoma is 102%; in the experiment with SK-MEL-28 melanoma, 107%.

`COc1cccc(CCC2CCCN(c3cc(C)nc(N)n3)C2)c1` (stereo not given): the growth in the experiment on DU-145 prostate was 25.9%; in the experiment with K-562 leukemia, 10.9%; with MALME-3M melanoma it was 55.2%; in the experiment with MDA-MB-231 breast, 22.7%; with RXF 393 renal, 22.3%; in the experiment with SF-268 CNS, 42.6%. Moreover, the growth in the experiment with SF-295 CNS was 14.7%; in the experiment with SF-539 CNS, 10.1%; in the experiment on UACC-257 melanoma, 44.5%; in the experiment with M14 melanoma, 6.51% (active); in the experiment with HCT-15 colon it was 21.9%; in the experiment with HT29 colon it was 4.64% (active). The growth in the experiment on SNB-75 CNS was 25.9%; in the experiment on SNB-19 CNS, 23.8%; in the experiment on U251 CNS, 15%; in the experiment on PC-3 prostate, 20.2%; in the experiment on SK-MEL-5 melanoma it was 18.2%; in the experiment on UACC-62 melanoma, 29.3%. The growth with LOX IMVI melanoma was 17%; in the experiment on SK-MEL-28 melanoma, 50.2%.

As to `COc1cc2nc(Nc3ccc(F)cc3)nc(N)c2cc1OC`, the growth with DU-145 prostate is 93.5%; with K-562 leukemia it was 77.8%; in the experiment on MALME-3M melanoma, 105%; in the experiment on MDA-MB-231 breast, 81.7%; in the experiment with RXF 393 renal it was 54.5%; in the experiment on SF-268 CNS, 90%. For the same molecule, the growth in the experiment with SF-295 CNS is -2.33% (active); with SF-539 CNS, 95.5%; in the experiment on UACC-257 melanoma, 102%; in the experiment with M14 melanoma, 107%; in the experiment on HCT-15 colon, 94.7%; in the experiment on HT29 colon, 81%. The growth was 103% in the experiment on SNB-75 CNS; 92.6% with SNB-19 CNS; 94% with U251 CNS; 84.1% in the experiment on PC-3 prostate; 90.5% in the experiment on SK-MEL-5 melanoma; 94% in the experiment on UACC-62 melanoma. Further, the values for the growth in the experiment on LOX IMVI melanoma and with SK-MEL-28 melanoma were 101% and 105%, respectively.

With `O=C(CC12CC3CC(CC(C3)C1)C2)NCCOCCOCCNC(=O)c1cc2c(o1)C(=O)c1ccccc1C2=O`, the growth in the experiment on DU-145 prostate is -95.7% (active); in the experiment on K-562 leukemia it was 1.74% (active); in the experiment with MALME-3M melanoma it was -97.1% (active); in the experiment on MDA-MB-231 breast it was -9.38% (active); in the experiment with RXF 393 renal, -92.3% (active); in the experiment with SF-268 CNS it was -16.4% (active). Also, the growth in the experiment with SF-295 CNS was -94.2% (active); with SF-539 CNS it was -96.1% (active); in the experiment on UACC-257 melanoma it was -95.3% (active); with M14 melanoma, -73.6% (active); in the experiment with HCT-15 colon it was -80.2% (active); in the experiment with HT29 colon, 3.08% (active). For the same molecule, the growth was -99% (active) in the experiment on SNB-75 CNS; -16.3% (active) in the experiment on SNB-19 CNS; -87.8% (active) in the experiment on U251 CNS; 4.8% (active) in the experiment with PC-3 prostate; -97.5% (active) in the experiment on SK-MEL-5 melanoma; -94.9% (active) in the experiment with UACC-62 melanoma. The growth is -95.1% (active) with LOX IMVI melanoma and -73.5% (active) with SK-MEL-28 melanoma.

For the molecule `COc1cc2cc(Oc3ccc(NC(=O)Nc4cc(C(F)(F)F)cc(C(F)(F)F)c4)cc3)c(C)nc2cc1OCCN1CCCCC1`, the growth in the experiment with DU-145 prostate was -95% (active); with K-562 leukemia, -49.3% (active); in the experiment on MALME-3M melanoma, -86.2% (active); with MDA-MB-231 breast, -97.3% (active); with RXF 393 renal, 31.8%; in the experiment with SF-268 CNS it was -49.3% (active). Besides, the growth in the experiment with SF-295 CNS was -81.8% (active); with SF-539 CNS, -94% (active); with UACC-257 melanoma it was -47.4% (active); in the experiment on M14 melanoma, -79.6% (active); in the experiment on HCT-15 colon, -82.4% (active); in the experiment with HT29 colon, -64.8% (active). The growth was -97.7% (active) in the experiment with SNB-75 CNS; -92.2% (active) in the experiment on SNB-19 CNS; -69.3% (active) with U251 CNS; -45.2% (active) in the experiment on PC-3 prostate; -49.9% (active) with SK-MEL-5 melanoma; -84.9% (active) in the experiment on UACC-62 melanoma. The growth in the experiment on LOX IMVI melanoma is -99.1% (active); in the experiment with SK-MEL-28 melanoma, -95.5% (active).

As to `N#C/C=C(\c1ccc([N+](=O)[O-])cc1)n1nnc2cc(Cl)c(Cl)cc21`, the growth was -21.2% (active) in the experiment with DU-145 prostate; 13.9% in the experiment with K-562 leukemia; 40.7% in the experiment with MALME-3M melanoma; 2.77% (active) with MDA-MB-231 breast; 0.579% (active) in the experiment with RXF 393 renal; 20.3% in the experiment on SF-268 CNS. Also, the growth with SF-295 CNS was 14.1%; with SF-539 CNS, -9.65% (active); in the experiment with UACC-257 melanoma it was 45.6%; in the experiment with M14 melanoma, 21.1%; in the experiment on HCT-15 colon, -39.1% (active); in the experiment on HT29 colon, 3.93% (active). The growth in the experiment on SNB-75 CNS was 18.1%; with SNB-19 CNS it was 41.5%; with U251 CNS, 11.8%; in the experiment on PC-3 prostate it was -12.5% (active); in the experiment with SK-MEL-5 melanoma it was 38.5%; in the experiment with UACC-62 melanoma, 3.91% (active). The growth was -79.9% (active) in the experiment with LOX IMVI melanoma and 43.2% in the experiment on SK-MEL-28 melanoma.

With `Cc1[nH]c(-c2nc3ccccc3[nH]2)c(C)c1C(=O)NNc1ccc(Cl)cc1`, the growth in the experiment with DU-145 prostate is 105%; with K-562 leukemia, 94.1%; in the experiment with MALME-3M melanoma it was 94.5%; with MDA-MB-231 breast it was 79.2%; in the experiment with RXF 393 renal it was 103%; in the experiment with SF-268 CNS, 95.3%. In addition, the growth with SF-295 CNS is 109%; in the experiment with SF-539 CNS it was 95.7%; with UACC-257 melanoma it was 91%; in the experiment on M14 melanoma, 102%; in the experiment on HCT-15 colon it was 94.1%; with HT29 colon it was 104%. Besides, the growth in the experiment with SNB-75 CNS was 87.1%; with SNB-19 CNS, 87.1%; with U251 CNS it was 103%; with PC-3 prostate, 85.6%; in the experiment on SK-MEL-5 melanoma, 98.2%; in the experiment with UACC-62 melanoma it was 90.2%. The growth in the experiment with LOX IMVI melanoma is 93.6%; in the experiment with SK-MEL-28 melanoma it was 99.6%.

In the case of `CCNCCNc1cc(C2CCCC2)c(C#N)c2nc3ccccc3n12`, the growth is 28% in the experiment with DU-145 prostate; -28.3% (active) in the experiment on K-562 leukemia; -46.6% (active) in the experiment on MALME-3M melanoma; -45% (active) with MDA-MB-231 breast; -32.4% (active) in the experiment on RXF 393 renal; 22.1% in the experiment with SF-268 CNS. Moreover, the growth with SF-295 CNS is -61.7% (active); in the experiment with SF-539 CNS, -82.4% (active); in the experiment with UACC-257 melanoma, -27.3% (active); in the experiment with M14 melanoma, -25.7% (active); in the experiment on HCT-15 colon, 26.8%; in the experiment on HT29 colon it was -9.9% (active). For the same molecule, the growth in the experiment on SNB-75 CNS is -33.3% (active); in the experiment with SNB-19 CNS it was 36.8%; in the experiment with U251 CNS it was -19.1% (active); in the experiment on PC-3 prostate, 39.6%; in the experiment on SK-MEL-5 melanoma it was -56.7% (active); in the experiment on UACC-62 melanoma, -81.4% (active). Besides, the growth in the experiment with LOX IMVI melanoma was -79% (active); in the experiment on SK-MEL-28 melanoma, -63.8% (active).
